IL1B secr inh: qHTS for Inhibitors of Inflammasome Signaling: IL-1-beta AlphaLISA Primary Screen. AID 743279, 2014. activity change, % at 57.5 µM. THP-1 LPS/ATP IL-1B secretion, AlphaLISA, 16 h; stronger effect = lower value. 4.7% of 360,000 active; in the data active = activity change below about -50%; inconclusive = mostly about -30% to -49%
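Secreted IL-1B measured by AlphaLISA bead assay after 16 h compound exposure of THP-1 cells; compounds (final up to 57.5 uM) added 1 h before LPS (250 ng/mL) and ATP (1.25 mM) stimulation; lower signal means less secretion.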
HT1080 IDH1KD tx: qHTS for induction of synthetic lethality in tumor cells producing 2HG: qHTS for the HT-1080-IDH1KD cell line; HT-1080 IDH1 knockdown viability, ATP luminescence, 48 h; 2% of 360,000 active; AID 686971, 2013; Potency, µM (highest dose often 46.1 µM), most hits filed as cytotoxic
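Viability of IDH1-knockdown HT-1080 fibrosarcoma cells was assessed by CellTiter-Glo after 48 h at 37 °C with titrated compound; concentration-effect curves were classified by fit quality and response size.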
HT1080-NT tox: qHTS for induction of synthetic lethality in tumor cells producing 2HG: qHTS for the HT-1080-NT fibrosarcoma cell line; 1.6% of 360,000 active; HT-1080-NT fibrosarcoma viability, CellTiter-Glo ATP luminescence, 48 h; AID 686970, 2013; Potency, µM (top dose mostly 46.1 µM), most hits filed as cytotoxic;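 also: NT is the 2HG producing partner of a matched IDH1 knockdown line; nearly all actives have a fitted effect of over 55% in size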
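HT-1080-NT; 750 cells/well; 5% FBS RPMI; 48 h compound, 37 degrees C; CellTiter-Glo luminescence; curve fitting and curve-class assignment.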
TDP1 cell noCPT: qHTS for Inhibitors of human tyrosyl-DNA phosphodiesterase 1 (TDP1): qHTS in cells in absence of CPT; DT40 Tdp1-/- hTDP1 cells, no CPT, ATP luminescence, 48 h; Potency, µM (top dose mostly 46.2 µM), hits mostly inhibitors; 15% of 420,000 active; also: nearly all actives have a fitted effect of over 55% in size
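Cells were dispensed at 400 per well, compounds added by pin tool, plates incubated ≥48 hr at 37 °C, then CellTiter-Glo added for 30 min at room temperature before luminescence reading. Line: DT40 Tdp1-/- complemented with hTDP1; camptothecin omitted.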
DT40 TDP1 CPT: qHTS for Inhibitors of human tyrosyl-DNA phosphodiesterase 1 (TDP1): qHTS in cells in presence of CPT; 12% of 420,000 active; Potency, µM (doses to about 46.2 µM), hits mostly inhibitors; chicken DT40 Tdp1-/-;hTDP1 cells + 20 nM CPT, ATP luminescence, 48 h; also: nearly all actives have a fitted effect of over 55% in size
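Chicken DT40 Tdp1-/- cells complemented with human TDP1, 400 cells/well, exposed to compounds plus 20 nM camptothecin for at least 48 h at 37 C; viability read as ATP content by CellTiter-Glo luminescence.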
A number is an active result; . = inactive; ? = inconclusive; / = no result shown; [ ] = remark or other dose. Hits are enriched below; roughly 19% of the tested compounds scored in any of these assays. Unless noted, calls follow the shape of the dose curve; as a rule, active = well fitted curve in the direction sought with a large enough effect; inconclusive = small, poorly fitted or top-dose-only effect, or another doubt; inactive = no such curve, though single readings can be large; an effect the other way counts as inactive or inconclusive.

SMILES	IL1B secr inh	HT1080 IDH1KD tx	HT1080-NT tox	TDP1 cell noCPT	DT40 TDP1 CPT
CC(C)Cc1nc2cc(NS(=O)(=O)N(C)C)cc(C(=O)N3CCc4ccccc4C3)c2n1C	/	/	/	.	.[9.04 µM]
O=C(CSc1cc(Cl)ccc1Cl)NC1CCCC1	.	.	.	?	.
CC(C)Cc1nn2c(=O)cc(COC(=O)c3cccc(NC(=O)c4cccs4)c3)nc2s1	/	/	/	8.2µM	?
Cc1cc(C)cc(N=Cc2ccc([N+](=O)[O-])s2)c1	-104	21µM	?	2.6µM	2.6µM
C=C1CCC[C@]2(C)C[C@H]3OC(=O)C(CN4CCCCC4CO)[C@H]3CC12 (stereo partly specified)	/	?	?	11.6µM	4.61µM
Cc1ccc(-c2nnc(NCc3nc4ccccc4[nH]3)c3ccccc23)cc1S(=O)(=O)N1CCOCC1	.	.	.	10.3µM	14.6µM
CC(C)N1CCN(Cc2ccc3c(c2)Cc2ccccc2-3)CC1CCO (stereo unspecified)	.	?	?	23.1µM	?
CCSc1nnc2c(n1)[nH]c1c(C)cccc12	.	?	?	13µM	13µM
O=C1OCCC1N1C(=O)c2ccccc2S1(=O)=O (stereo unspecified)	.	.	.	.	.
O=C(NCC(c1cccnc1)N1CCN(c2ccccc2F)CC1)C(=O)Nc1ccc(F)cc1F (stereo unspecified)	/	/	/	14.6µM	?
CCn1c(SCC(=O)N/N=C(\C)c2ccco2)nnc1-c1ccccc1	.	.	.	.	.
COc1ccc(OCCNC(=O)c2ccccc2OCC(=O)N2CCCCC2)cc1	.	.	.	18µM	21µM
c1ccc(C2c3[nH]c4ccccc4c3CCN2Cc2cccn2-c2ccccn2)nc1 (stereo unspecified)	.	.	.	?	?
CC(C)(C)CC(=O)NC(=S)N1CCCCCC1	.	?	.	.	.
CSc1ccc(CCNC(=O)c2ccc(CS(=O)(=O)c3ccc(Br)cc3)o2)cc1	/	/	/	21µM	23µM
CC(C)(C)C(=O)NCCc1nc2ccccc2n1CC(=O)c1ccc(Cl)cc1	.	.	.	?	?
CCn1cc(C(=O)NCCc2ccc(Cl)cc2)c(=O)c2cc(S(=O)(=O)N3CCC(C)CC3)ccc21	/	/	/	18µM	?
CN1CCCC1CCNc1ccc2oc3ccccc3c(=O)c2c1 (stereo unspecified)	-79	.	.	?	?
CC1CCC2(CC1)NC(=O)N(CC(=O)Nc1ccc(N3CCCCC3)cc1)C2=O (stereo unspecified)	.	.	.	?	?
CCOC(=O)c1c(NC(C)=O)sc2c1CCC(C=O)=C2Sc1ccccc1	-100	7.1µM	14µM	6.5µM	6.5µM
O=C(Cc1ccccc1)Nc1nc(-c2cccs2)cs1	.	?	.	.	?
NC(=O)c1ccsc1NC(=O)COC(=O)c1cc(=O)[nH]c2ccccc12	.	.	.	.	?
Cc1ccnc(NS(=O)(=O)c2ccc(NC(=O)c3ccc(N4C(=O)CCC4=O)cc3)cc2)n1	.	.	.	.	.
Cc1cccc(NC(=O)c2cnn3ccccc23)c1C	-53	?	.	2.1µM	1.6µM
O=C(O)Cc1cn(Cc2cccc(Cl)c2)c2ccccc12	.	.	.	.	.
COc1ccccc1NS(=O)(=O)c1cccc(NC(=O)c2ccc3ccccc3n2)c1	.	.	.	16.4µM	20.6µM
Cc1ccc(-n2ncc(C(=O)NCCN3CCC(Cc4ccccc4)CC3)c2C2CCN(C(=O)OC(C)(C)C)CC2)cc1	/	/	/	2.9µM	4.6µM

Compound activity deposited in PubChem BioAssay by National Center for Advancing Translational Sciences (NCATS).
